# TRb-SRC2 inh – inhibitors of human thyroid hormone receptor beta-SRC2 interaction; P10828; TRbeta-SRC2 peptide binding, fluorescence polarization; receptor liganded with 1 µM T3; Potency, µM (titrated, usually from 106 µM), without a hit: at the highest dose activity change, negative = inhibition, most hits filed as inhibitors; 280,000 tested, 0.065% active;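 note: plate controls were bound peptide for no effect and peptide without receptor for full effect; nearly all actives have a fitted effect of over 50% in size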
# Target sequence (P10828 whole entry, looked up): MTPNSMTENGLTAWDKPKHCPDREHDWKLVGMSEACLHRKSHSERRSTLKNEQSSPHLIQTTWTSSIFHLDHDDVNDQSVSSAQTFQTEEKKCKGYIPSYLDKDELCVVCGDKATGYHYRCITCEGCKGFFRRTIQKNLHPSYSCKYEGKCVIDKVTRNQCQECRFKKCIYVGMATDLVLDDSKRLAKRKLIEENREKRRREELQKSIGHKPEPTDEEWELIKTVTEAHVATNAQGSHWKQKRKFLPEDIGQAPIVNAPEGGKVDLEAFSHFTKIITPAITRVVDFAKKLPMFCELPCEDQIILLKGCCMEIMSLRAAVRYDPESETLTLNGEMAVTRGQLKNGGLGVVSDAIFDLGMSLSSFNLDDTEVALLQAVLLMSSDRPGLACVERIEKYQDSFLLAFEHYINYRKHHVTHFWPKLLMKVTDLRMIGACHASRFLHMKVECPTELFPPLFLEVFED
#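 Binding of a 20-amino-acid Texas Red SRC2 peptide (20 nM) to TRb ligand-binding domain (0.6 uM) with agonist T3 at 1 uM was followed by fluorescence polarization after a 5 hr room-temperature incubation.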
# Tau fluor cs – counter-screen for tau fibril formation inhibitors; tau K18 P301L Alexa594 fluorescence, heparin fibrillization; Potency, µM (highest dose often 57.7 µM), for the others: top-dose activity change, negative = decrease; 280,000 tested, 0.93% active; AID 1463; note: nearly all actives have a fitted effect of over 55% in size
#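 Human tau K18 P301L (15 uM unlabeled, 0.24 uM Alexa 594-labeled) in 100 mM sodium acetate pH 7 with 20 uM heparin, 6 hr at 37 C. ThT 30 uM added, 1 hr ambient; Alexa 594 FP and total fluorescence read at 555/632 nm.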
# TexasRed fluor – Texas Red fluorescence interference in TRb-SRC2 counter-screen | TRb/SRC2 Texas Red total fluorescence interference | Potency, µM (titrated, usually from 106 µM), for the others: at the highest dose fluorescence change, negative = quenching | 280,000 tested, 0.29% active; active = well fitted curve in either direction with a large enough effect; inconclusive = small, poorly fitted or top-dose-only effect
#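 Human TRβ ligand-binding domain (0.6 uM) and Texas Red SRC2 peptide (20 nM) in Tris buffer with 1 uM T3 and 5% DMSO were incubated with pinned compound for 5 hr at ambient temperature. Total fluorescence was computed as S + 2P (555/632 nm).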
# Tau fibril FP – inhibitors of human tau fibril formation | P10636 | K18 P301L tau heparin fibrillization, Alexa594 FP, 6 h | Potency, µM (doses to about 57.7 µM), inactives show at the top dose activity, negative = inhibition, hits mostly inhibitors | 280,000 tested, 0.39% active | AID 1468; note: nearly all actives have a fitted effect of over 55% in size
# Target sequence (P10636 561-689 P618L limits assumed): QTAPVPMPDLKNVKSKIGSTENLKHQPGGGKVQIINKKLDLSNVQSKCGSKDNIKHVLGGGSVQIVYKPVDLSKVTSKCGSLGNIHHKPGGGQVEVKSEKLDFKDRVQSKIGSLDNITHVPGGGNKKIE
#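 Read-out: fluorescence polarization of Alexa 594-labeled tau (0.24 uM), 555 nm excitation, 632 nm emission. Mixtures held 15 uM unlabeled K18 P301L, compound and 20 uM heparin, pH 7 acetate buffer, incubated 6 hr at 37 C.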
# Tau fibril ThT – tau fibrillization inhibition (ThT binding); recombinant tau K18 P301L (four-repeat tau fragment), heparin-induced fibrillization, ThT fluorescence; Potency, µM (series often up to 57.4 µM), inactives show top-dose activity, negative = inhibition, usual class: inhibitors; 270,000 tested, 2.1% active; AID 1460; note: nearly all actives have a fitted effect of over 55% in size
#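 Recombinant human tau K18 fragment […] carrying P301L, 15 uM unlabeled plus 0.24 uM Alexa 594-labeled, was fibrillized with 20 uM heparin in 100 mM sodium acetate pH 7 for 6 hr at 37 C; 30 uM ThT fluorescence read after 1 hr.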
# * hit, by the source's call; ? = inconclusive; · = no result given; [ ] = another dose, or the depositor's remark. Most compounds without a hit are left out; they make up all but 3% or so of the library. Unless noted, calls come from the whole dose curve; as a rule, active = well fitted curve in the direction sought with a large enough effect; inconclusive = small, poorly fitted or top-dose-only effect, or another doubt; inactive = no such curve, though single readings can be large; an effect the other way counts as inactive or inconclusive. Unless noted, % is set by controls: 0 for no effect and ±100 for the full control effect; potency is the fitted concentration of half-maximal effect.
SMILES,TRb-SRC2 inh,Tau fluor cs,TexasRed fluor,Tau fibril FP,Tau fibril ThT
Cc1ccc(NC(=O)CN2C(=O)N/C(=C/c3cccn3-c3ccc(C(=O)O)cc3)C2=O)cc1,5%,-5%,-13%,4%,-8%
CCN(CC)CCCNC(=O)c1c(C)oc2ncn(CC(C)C)c(=O)c12,4%,1%,-21%,-10%,2%
COCCNC(=O)c1c(N)sc2c1CCCC2,?,-24%,4%,?,28µM*
Cc1ccc(Nc2c(-c3ccncc3)nc3ccc(C)cn23)cc1,9%,-28%,-1%,14%,?
COc1ccc(/C=C/C=C2\N=C(SC)SC2=O)cc1,0%[53 µM],-29%,-4%[53 µM],?,4µM*
Cc1ccc2cc(CN(C(=O)c3cccc(Cl)c3)c3ccccc3)c(=O)[nH]c2c1,1%,-5%,4%,-6%,1%
COC(=O)[C@@H](NC(=O)O[C@@H]1C(=O)c2cc(Br)ccc2O[C@H]1c1ccc2c(c1)OCO2)C(C)C,0%,-12%,0%,-6%,-12%
CC(C)OB(OC(C)C)OC(C)C,3%[201 µM],·,-4%[201 µM],·,·
O=C1C(Cl)=C(NS(=O)(=O)c2ccc([N+](=O)[O-])cc2)C(=O)c2ccccc21,7%,2.5µM*[quencher],-3%,8.9µM*,2µM*
CC(N=Cc1ccccc1O)c1ccccc1 (stereo unspecified),-17%,2%,-3%,6%,-3%
CC1OC(OCC2OC(Oc3c(-c4ccc(O)c(O)c4)oc4cc(O)cc(O)c4c3=O)C(O)C(O)C2O)C(O)C(O)C1O (stereo unspecified),-7%,-17%,-6%,-14%,?
Cn1nc(-c2ccc(Cl)cc2)nc2c(=O)n(C)c(=O)nc1-2,?,-16%,-6%,?,8.9µM*
CCOC(=O)c1cccc(NC(=O)CSc2cc(=O)n(C)c3ccccc23)c1,-1%,?,-1%,?,8%
Cc1ccc2c(c1)c(=O)c1c3n2CCN(C(=O)CCl)C3CC1 (stereo unspecified),-5%,?,-3%,?,14µM*
O=C(CSCc1nc2ccccc2[nH]1)Nc1ccc2ccccc2c1,-10%,?,-3%,?,22µM*
COC(=O)c1ccccc1NC(=O)c1ccc2nc(Cc3ccccc3)oc2c1,7%,-22%,-1%,-10%,?
Cc1ccccc1Nc1nnc(-c2ccc(C)c(S(=O)(=O)NCC3CCCO3)c2)c2ccccc12 (stereo unspecified),6%,-10%,-3%,-8%,-10%
Cc1cc2c(n1-c1ccc(C(=O)NCCc3ccc(Cl)cc3)cc1)CCC(C)C2 (stereo unspecified),3%,-12%,-23%,?,?
CCCCN(C)C(=O)CN1C(=O)CCn2nc(-c3cn(C)c4ccccc34)cc21,-16%,-16%,?,5%,-9%
CC1=NN(c2nc(-c3ccc(C)cc3)cs2)C(=O)C1N=Nc1ccc2ccccc2c1 (stereo unspecified),5%,-23%,-2%,-9%,1.4µM*
C/C=C1/C(=O)C[C@@H]2[C@H]3CCC4=CC(=O)CC[C@]4(C)[C@@H]3CC[C@]12C,4%,-6%,-3%,-9%,?
Cc1ccc(CN2C(=O)C(=O)c3cc(Br)cc(C)c32)cc1,8%,?,-4%,?,28µM*
O=S(=O)(Nc1cccc(F)c1)c1ccc2[nH]c3c(c2c1)CCCCC3,-3%,8.9µM*[quencher],-5%,?,?
COc1ccc(NC(=O)c2cc3ccc4c5ccccc5[nH]c4c3cc2O)cc1,-5%,3.2µM*[quencher],-3%,10%,2.2µM*
CC1=CC(C)(C)Nc2ccc(OC(=O)c3ccco3)cc21,-15%,-27%,-2%,7%,?
SMILES,TRb-SRC2 inh,Tau fluor cs,TexasRed fluor,Tau fibril FP,Tau fibril ThT
COc1ccccc1C1NC=C([N+](=O)[O-])C=C1[N+](=O)[O-] (stereo unspecified),0%,?,-8%,?,11µM*
CC(=C1C(=O)c2ccccc2C1=O)N1CCC(C(N)=O)(N2CCCCC2)CC1,-3%,-20%,6%,-9%,32µM*
Cc1n[nH]c(=O)[nH]c1=O,2%[53 µM],·,-15%[53 µM],·,·
COc1ccc(OC(=O)c2nc(SCc3ccc(F)cc3)ncc2Cl)cc1,-5%,-17%,-3%,-8%,?
Cc1ccc(CNC(=O)C2CCN(C(=O)N3CC(C)Oc4ccc(Cl)cc43)CC2)cc1 (stereo unspecified),2%,?,5%,-15%,?
Cc1cc2ccccn2c1C(=O)c1ccc(N/N=C/c2ccc(C(=O)O)cc2)c([N+](=O)[O-])c1,-1%,-28%,-7%,-6%,3.2µM*
Nc1ccc(N2CCN(c3ccc(Cl)c(Cl)c3)CC2)cc1,4%,?,0%,-5%,16µM*
CCOC(=O)[C@H](Cc1ccc(O)cc1)NC(=O)c1ccccc1,0%,·,-3%,·,·
O=C(Nc1cc(Cl)ccc1Cl)c1cc(S(=O)(=O)N2CCCc3ccccc32)ccc1F,4%,-17%,-1%,-15%,-7%
Cc1ccccc1NC(=O)CSc1ccc(-c2cccs2)nn1,8%,-18%,-2%,-8%,-4%
CCCC(=O)Nc1ccc2nc(SCC(=O)Nc3ccc(N4CCOCC4)c(Cl)c3)sc2c1,-18%,14µM*[quencher],0%,5%,?
O=c1nc(/C=C/c2ccc(-c3ccc(F)cc3)o2)cc(C(F)(F)F)[nH]1,3%,-16%,8%,-7%,16µM*
COC(=O)C1=C(C(=O)OC)[C@@H]2N(C)c3ccccc3[C@@]23C[C@@H](C(=O)OC)N(S(=O)(=O)c2ccc(C)cc2)C3=N1,10%[11.2 µM],-7%[11.6 µM],-5%[11.2 µM],-4%[11.6 µM],-2%[11.5 µM]
CC(CN(C)C)C(C)(O)Cc1ccc(Cl)cc1 (stereo unspecified),-4%,-29%,-1%,?,-19%
CC1=CC(C)(C)N2C(=O)C(=O)c3cc(OC(=O)c4ccco4)cc1c32,-2%,-28%,-1%,1%,13µM*
COc1ccnc(CSC(N)=Nc2cccc(C(F)(F)F)c2)c1,0%,?,5%,?,18µM*
NS(=O)(=O)c1ccc(Nc2nc(-c3cccc([N+](=O)[O-])c3)cs2)cc1,0%,?,-6%,0%,?
CCOC(=O)c1c(N)ssc1=S,3%,-27%,-1%,11µM*,7.9µM*
NS(=O)(=O)c1nn2cc(-c3ccccc3)nc2s1,0%,·,2%,·,·
CCOc1ccccc1C(=O)N1CC(=O)Nc2ccc(C)cc2C1c1ccccc1 (stereo unspecified),1%,-6%,0%,2%,-6%
COc1cc2c(cc1OC)C(COc1ccc(F)cc1)N(C(=O)c1ccc(S(=O)(=O)N3CCCC3)cc1)CC2 (stereo unspecified),-4%,0%,1%,0%,3%
CN(C(=O)c1nc(-c2cccc(F)c2)n2c1CCCCC2)c1ccccc1F,-1%,-8%,-1%,-4%,-4%
CCc1nc2ccc(C(=O)NCCc3ccc(OC)c(OC)c3)cc2nc1CC,-4%,-16%,-1%,-7%,?
COc1ccnc(CSC(N)=Nc2ccccc2OC)c1,-25%,-19%,-1%,?,32µM*

# Assay outcomes (PubChem BioAssay)
